Results on three compounds are retold here after PubChem BioAssay (EPA / NIEHS).

Where “and” joins values, the source holds several entries; their conditions need not be identical. Identical values can stand only once. Calls of active or inactive are those of the source. How the source made its calls: active means hit-call score of the fitted dose curve at least 0.9, where 1 is the maximum; inactive means score below 0.9.

One may read the AC50 as the midpoint of the concentration-response curve, whichever way the signal moves.

What all share (conditions): mRNA level, 48 h; actives raise or lower the signal
Read-out in assay [1]: JUN Transcription Factor, JUN (gene 3725)
Put plainly: LTEA_HepaRG_JUN: Life Technologies and Expression Analysis (LTEA) Assay for JUN Transcription Factor using HepaRG (AID 2283513). The procedure, abridged:
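mRNA measured by TaqMan qRT-PCR after 48 h chemical exposure of HepaRG cultures; normalization to three housekeeping genes. Duplicate eight-point half-log curves from 100 uM in 0.5% DMSO; gain or loss fitted against DMSO baseline.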

Read-out in assay [2]: Lipase C (LIPC), LIPC (gene 3990)
Put plainly: LTEA_HepaRG_LIPC: Life Technologies and Expression Analysis (LTEA) Assay for Lipase C (LIPC) using HepaRG (AID 2283514). The procedure, abridged:
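In this multiplexed gene-expression screen, human HepaRG cultures received test chemicals for 48 h across eight concentrations with 100 uM highest, in duplicate. Values reflect LIPC mRNA induction or suppression versus DMSO vehicle, from normalized qRT-PCR.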

Read-out in assay [3]: Lipoprotein lipase (LPL), LPL (gene 4023)
The experiment in a line: LTEA_HepaRG_LPL: Life Technologies and Expression Analysis (LTEA) Assay for Lipoprotein lipase (LPL) using HepaRG (AID 2283515). The procedure, abridged:
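Concentration-response testing used half-log steps from 100 uM in 0.5% DMSO on human HepaRG cells, 48 h, duplicate wells. Phenobarbital 1 mM served as induction control; LPL mRNA was normalized to ACTB, GAPDH, POLR2A.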

Read-out in assay [4]: MicroRNA 122 (MIR122), gene 406906
The experiment in a line: LTEA_HepaRG_MIR122: Life Technologies and Expression Analysis (LTEA) Assay for MicroRNA 122 (MIR122) using HepaRG (AID 2283516). Further: the transcript read is the microRNA miR-122. Put shortly:
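Expression measured by microfluidic qRT-PCR with three housekeeping genes for normalisation, after 48 h treatment of HepaRG cultures. Eight concentrations (top 100 uM, half-log steps, 0.5% DMSO vehicle) in duplicate; gain or loss fitted relative to vehicle.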

Read-out in assay [5]: matrix metalloproteinase-10 (MMP10), MMP10 (gene 4319)
Put plainly: LTEA_HepaRG_MMP10: Life Technologies and Expression Analysis (LTEA) Assay for matrix metalloproteinase-10 (MMP10) using HepaRG (AID 2283517). The procedure, abridged: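 In differentiated HepaRG cultures kept in 0.5% DMSO, test chemicals act for 48 h over an eight-point range with a top dose of 100 uM. Expression is then quantified by TaqMan RT-PCR against ACTB, GAPDH and POLR2A.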

Read-out in a further assay: MYC, MYC (gene 4609)
The experiment in a line: LTEA_HepaRG_MYC: Life Technologies and Expression Analysis (LTEA) Assay for MYC using HepaRG (AID 2283518). Put shortly: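 MYC transcript changes, up or down relative to 0.5% DMSO, from TaqMan qRT-PCR normalized to three housekeeping genes. Human HepaRG cultures received chemicals for 48 h at eight half-log concentrations up to 100 uM, in duplicate.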

Read-out in assay [6]: matrix metalloproteinase-3 (MMP3), MMP3 (gene 4314)
Put plainly: LTEA_HepaRG_MMP3: Life Technologies and Expression Analysis (LTEA) Assay for matrix metalloproteinase-3 (MMP3) using HepaRG (AID 2283519). The procedure, abridged: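 Human liver HepaRG cultures received chemicals (top concentration 100 uM, 0.5% DMSO) for 48 h in duplicate. MMP3 mRNA induction or loss was then assessed via TaqMan qRT-PCR with housekeeping-gene normalisation.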

Read-out in assay [7]: Paternally Expressed 10 (PEG10), PEG10 (gene 23089)
The experiment in a line: LTEA_HepaRG_PEG10: Life Technologies and Expression Analysis (LTEA) Assay for Paternally Expressed 10 (PEG10) using HepaRG (AID 2283520).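 On AC50: PEG10 transcript by qRT-PCR normalised to ACTB GAPDH and POLR2A.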 Put shortly:
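PEG10 transcript measured by Fluidigm qRT-PCR, normalized to three housekeeping genes, in HepaRG cells treated 48 h (highest 100 uM, half-log steps, 0.5% DMSO vehicle). Cells plated 48 h before switching to serum-free induction medium.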

Read-out in assay [8]: Nuclear factor NF-kappa-B p105 subunit (Homo sapiens) (UniProt P19838)
Put plainly: LTEA_HepaRG_NFKB1: Life Technologies and Expression Analysis (LTEA) Assay for Nuclear Factor Kappa B Subunit 1 (NFKB1) using HepaRG (AID 2283521).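 Further: TaqMan qRT-PCR transcript normalised to ACTB GAPDH and POLR2A housekeeping genes.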 The procedure, abridged: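 Differentiated human HepaRG cells in serum-free induction medium with 0.5% DMSO were exposed for 48 h to eight half-log concentrations, top 100 uM, in duplicate. NFKB1 mRNA measured by Fluidigm TaqMan qRT-PCR, normalised to ACTB, GAPDH and POLR2A; bidirectional fit versus DMSO.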

Read-out in assay [9]: Protein phosphatase 2A (PPP2R4), PTPA (gene 5524)
Put plainly: LTEA_HepaRG_PPP2R4: Life Technologies and Expression Analysis (LTEA) Assay for Protein phosphatase 2A (PPP2R4) using HepaRG (AID 2283522). Put shortly: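 Expression was quantified by Fluidigm qRT-PCR normalised to three housekeeping genes after 48 h treatment. Human HepaRG cells received an 8-point series from 100 µM downward by half-logs, in duplicate with 0.5% DMSO vehicle and 1 mM phenobarbital as induction control.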

Read-out in assay [10]: Phosphatase and tensin (PTEN), PTEN (gene 5728)
The experiment in a line: LTEA_HepaRG_PTEN: Life Technologies and Expression Analysis (LTEA) Assay for Phosphatase and tensin (PTEN) using HepaRG (AID 2283523). The procedure, abridged: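 Expression of PTEN is quantified in the human liver line HepaRG following two days of dosing (top concentration 100 uM, half-log dilutions, 0.5% DMSO). Values derive from bidirectional curve fitting relative to DMSO controls.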

Read-out in assay [11]: solute carrier (SLC22A1), SLC22A1 (gene 6580)
The experiment in a line: LTEA_HepaRG_SLC22A1: Life Technologies and Expression Analysis (LTEA) Assay for solute carrier (SLC22A1) using HepaRG (AID 2283524).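 On AC50: TaqMan qRT-PCR normalized to ACTB GAPDH and POLR2A housekeeping genes.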 Put shortly: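 Transcript induction or suppression of SLC22A1 in human HepaRG cultures is scored after 48 h chemical treatment, with DMSO (0.5%) as baseline for bidirectional fitting. Concentrations span eight half-log points topping at 100 uM.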

Read-out in assay [12]: Pyruvate Dehydrogenase Kinase 4 (PDK4), PDK4 (gene 5166)
Put plainly: LTEA_HepaRG_PDK4: Life Technologies and Expression Analysis (LTEA) Assay for Pyruvate Dehydrogenase Kinase 4 (PDK4) using HepaRG (AID 2283525). The procedure, abridged:
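Eight-point, half-log concentration series (max 100 uM, 0.5% DMSO) applied to differentiated HepaRG cells for 48 h in duplicate. Endpoint: PDK4 mRNA induction or repression by qRT-PCR against DMSO baseline.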

Read-out in assay [13]: NAD(P)H dehydrogenase [quinone] 1 (NQO1), NQO1 (gene 1728)
Put plainly: LTEA_HepaRG_NQO1: Life Technologies and Expression Analysis (LTEA) Assay for NAD(P)H dehydrogenase [quinone] 1 (NQO1) using HepaRG (AID 2283526). The procedure, abridged: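 NQO1 transcript induction or loss measured by TaqMan qRT-PCR, referenced to three housekeeping genes and fitted bidirectionally against 0.5% DMSO. HepaRG cultures exposed 48 h, duplicate, eight-point half-log series, top 100 uM.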

Read-out in assay [14]: Nuclear factor erythroid 2-related factor 2 (Homo sapiens) (UniProt Q16236)
Put plainly: LTEA_HepaRG_NFE2L2: Life Technologies and Expression Analysis (LTEA) Assay for Nuclear factor erythroid 2-related factor 2 (NFE2L2) Transcription Factor using HepaRG (AID 2283527).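 On outcome: TaqMan qRT-PCR transcript level normalised to ACTB GAPDH and POLR2A housekeeping genes.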 The procedure, abridged:
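Human liver HepaRG line treated in duplicate for 48 h with an eight-point series topping at 100 uM. Gene expression of NFE2L2 by qRT-PCR, bidirectionally fitted against the vehicle control.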

Read-out in assay [15]: succinate dehydrogenase complex iron sulfur subunit B (SDHB), SDHB (gene 6390)
The experiment in a line: LTEA_HepaRG_SDHB: Life Technologies and Expression Analysis (LTEA) Assay for succinate dehydrogenase complex iron sulfur subunit B (SDHB) using HepaRG (AID 2283528). Put shortly:
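HepaRG cells (~100,000/well, plated 48 h) exposed in duplicate for 48 h in serum-free induction medium to 8-point half-log series from 100 uM in 0.5% DMSO; mRNA by qRT-PCR normalised to ACTB, GAPDH, POLR2A; bidirectional fit versus DMSO.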

Read-out in assay [16]: Signal transducer and activator of transcription 3 (Homo sapiens) (UniProt P40763)
The experiment in a line: LTEA_HepaRG_STAT3: Life Technologies and Expression Analysis (LTEA) Assay for Signal transducer and activator of transcription (STAT3) using HepaRG (AID 2283529). Put shortly:
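In this transcriptional endpoint, HepaRG cultures receive test chemicals at up to 100 uM for 48 h, tested in duplicate. STAT3 mRNA is normalized to ACTB, GAPDH and POLR2A.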

Read-out in assay [17]: solute carrier (SLCO1B1), SLCO1B1 (gene 10599)
Put plainly: LTEA_HepaRG_SLCO1B1: Life Technologies and Expression Analysis (LTEA) Assay for solute carrier (SLCO1B1) using HepaRG (AID 2283530). The procedure, abridged:
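SLCO1B1 transcript levels were quantified by TaqMan qRT-PCR using three housekeeping genes for normalization. This followed 48 h chemical exposure (100 uM top, half-log, 8 points, 0.5% DMSO) of HepaRG liver cells, with gain or loss fitted relative to DMSO.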

Read-out in assay [18]: sulfotransferase 2A1 (SULT2A1), SULT2A1 (gene 6822)
Put plainly: LTEA_HepaRG_SULT2A1: Life Technologies and Expression Analysis (LTEA) Assay for sulfotransferase 2A1 (SULT2A1) using HepaRG (AID 2283531). The procedure, abridged: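 Expression change of SULT2A1, by qRT-PCR with three housekeeping-gene normalization, was scored bidirectionally versus DMSO. Cells: differentiated HepaRG, dosed in duplicate for 48 h across 8 points, highest 100 µM, half-log dilution, 0.5% DMSO.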

Read-out in assay [19]: Transforming Growth Factor (TGFA), TGFA (gene 7039)
The experiment in a line: LTEA_HepaRG_TGFA: Life Technologies and Expression Analysis (LTEA) Assay for Transforming Growth Factor (TGFA) using HepaRG (AID 2283532). The procedure, abridged: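 Gene expression of TGFA was quantified by qRT-PCR after human HepaRG cells were treated for 48 h with test chemicals (eight concentrations, highest 100 uM, 0.5% DMSO). Activity in either direction was fitted relative to DMSO.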

Chain of Nuclear factor erythroid 2-related factor 2 (Homo sapiens) (Q16236 whole entry, looked up): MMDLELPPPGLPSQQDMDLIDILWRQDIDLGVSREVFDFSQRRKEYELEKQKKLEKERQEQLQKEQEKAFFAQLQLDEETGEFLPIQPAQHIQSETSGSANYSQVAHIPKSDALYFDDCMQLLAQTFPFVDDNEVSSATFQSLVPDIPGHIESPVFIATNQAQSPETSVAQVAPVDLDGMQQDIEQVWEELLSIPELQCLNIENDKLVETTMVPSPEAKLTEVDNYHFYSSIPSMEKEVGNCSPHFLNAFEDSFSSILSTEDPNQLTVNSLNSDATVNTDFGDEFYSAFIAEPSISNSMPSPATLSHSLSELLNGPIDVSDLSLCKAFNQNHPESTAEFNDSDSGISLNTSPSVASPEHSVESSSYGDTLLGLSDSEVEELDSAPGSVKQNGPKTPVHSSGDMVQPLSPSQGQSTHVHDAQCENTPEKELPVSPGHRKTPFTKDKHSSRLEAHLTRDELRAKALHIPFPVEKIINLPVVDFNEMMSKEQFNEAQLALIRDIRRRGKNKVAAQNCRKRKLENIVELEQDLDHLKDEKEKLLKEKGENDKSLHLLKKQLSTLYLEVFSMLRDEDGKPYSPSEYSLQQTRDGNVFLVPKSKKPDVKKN
Chain of Signal transducer and activator of transcription 3 (Homo sapiens) (P40763 whole entry, looked up): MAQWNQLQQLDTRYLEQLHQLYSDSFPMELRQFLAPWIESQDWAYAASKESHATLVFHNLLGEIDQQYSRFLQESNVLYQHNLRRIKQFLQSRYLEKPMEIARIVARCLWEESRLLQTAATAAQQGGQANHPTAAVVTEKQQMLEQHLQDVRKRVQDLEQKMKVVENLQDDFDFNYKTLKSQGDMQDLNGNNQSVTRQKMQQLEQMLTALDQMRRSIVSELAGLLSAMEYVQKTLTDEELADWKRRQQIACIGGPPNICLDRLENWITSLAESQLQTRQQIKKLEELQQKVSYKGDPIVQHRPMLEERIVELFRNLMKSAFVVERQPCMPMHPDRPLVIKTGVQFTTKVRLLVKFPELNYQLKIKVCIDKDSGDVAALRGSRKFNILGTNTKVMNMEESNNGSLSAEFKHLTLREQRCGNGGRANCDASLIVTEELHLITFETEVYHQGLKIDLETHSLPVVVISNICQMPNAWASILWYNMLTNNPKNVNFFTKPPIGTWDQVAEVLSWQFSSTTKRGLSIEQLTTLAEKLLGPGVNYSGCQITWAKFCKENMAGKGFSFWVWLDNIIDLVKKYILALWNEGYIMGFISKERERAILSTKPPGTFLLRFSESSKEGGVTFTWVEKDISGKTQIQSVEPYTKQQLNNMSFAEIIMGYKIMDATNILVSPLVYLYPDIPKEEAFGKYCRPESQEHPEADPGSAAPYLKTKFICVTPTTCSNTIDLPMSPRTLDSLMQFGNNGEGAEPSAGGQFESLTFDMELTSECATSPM
Chain of Nuclear factor NF-kappa-B p105 subunit (Homo sapiens) (P19838 whole entry, looked up): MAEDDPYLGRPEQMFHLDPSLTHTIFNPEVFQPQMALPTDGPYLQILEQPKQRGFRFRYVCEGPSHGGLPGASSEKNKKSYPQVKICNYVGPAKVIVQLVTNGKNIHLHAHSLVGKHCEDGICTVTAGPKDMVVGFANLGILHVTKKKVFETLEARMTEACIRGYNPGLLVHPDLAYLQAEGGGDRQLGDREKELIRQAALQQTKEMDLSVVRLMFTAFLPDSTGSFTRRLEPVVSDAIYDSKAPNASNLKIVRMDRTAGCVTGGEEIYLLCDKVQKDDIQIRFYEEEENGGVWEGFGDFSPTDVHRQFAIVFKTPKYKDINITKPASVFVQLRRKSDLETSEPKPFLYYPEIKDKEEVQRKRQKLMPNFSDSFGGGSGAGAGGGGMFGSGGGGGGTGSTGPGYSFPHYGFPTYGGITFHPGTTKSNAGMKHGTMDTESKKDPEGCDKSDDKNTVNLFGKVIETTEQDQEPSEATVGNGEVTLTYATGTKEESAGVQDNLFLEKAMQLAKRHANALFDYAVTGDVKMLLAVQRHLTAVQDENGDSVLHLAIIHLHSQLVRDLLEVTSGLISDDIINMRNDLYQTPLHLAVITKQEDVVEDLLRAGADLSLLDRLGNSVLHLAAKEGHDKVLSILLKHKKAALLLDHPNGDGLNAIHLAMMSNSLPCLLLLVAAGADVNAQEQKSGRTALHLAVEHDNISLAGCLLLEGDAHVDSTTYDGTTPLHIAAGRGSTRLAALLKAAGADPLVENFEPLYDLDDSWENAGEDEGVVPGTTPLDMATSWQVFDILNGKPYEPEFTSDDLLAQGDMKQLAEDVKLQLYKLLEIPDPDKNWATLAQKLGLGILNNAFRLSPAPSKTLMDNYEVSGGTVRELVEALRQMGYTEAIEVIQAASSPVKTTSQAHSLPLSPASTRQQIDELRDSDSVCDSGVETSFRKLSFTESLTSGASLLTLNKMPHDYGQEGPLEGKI

`O=C(O)C(F)(F)C(F)(F)C(F)(F)C(F)(F)C(F)(F)C(F)(F)C(F)(F)F`: the outcome in assay [1] is “inactive”; in assay [2], “inactive”; in assay [3], “inactive”; in [4], “inactive”; in assay [5] it was “inactive”; with MYC, MYC (gene 4609) it was “inactive”. Besides, the compound was classed as inactive in [6], in assay [7], in assay [8], in assay [9], in assay [10] and in assay [11]. In addition, the compound was called inactive in [13], in [14], in assay [15], in assay [16], in assay [17] and in [18]. In assay [19], the call was inactive. Further, in assay [12], the AC50 is 26.9 µM (active) and 21.7 µM (active).

For `O=C(O)CCCOc1ccc(Cl)cc1Cl`, the outcome in assay [1] was “inactive”; in assay [2] it was “inactive”; in [3] it was “inactive”; in assay [4] it was “inactive”; in [5], “inactive”; with MYC, MYC (gene 4609), “inactive”. Further, the compound was called inactive in assay [6], in assay [9], in [10], in assay [11], in assay [13] and in assay [14]. The outcome in [15], in assay [16], in [17], in assay [18] and in [19] was inactive. The AC50 is 10.4 µM (active) in assay [7] and 50.8 µM (active) in assay [12].

On to `C[C@H]1[C@H](c2ccc(Cl)cc2)SC(=O)N1C(=O)NC1CCCCC1`, for which the outcome in [1], in [6], in [10], in assay [12], in assay [13] and in assay [16] was inactive. Further, the AC50 in assay [2] was 36.5 µM (active); in [3], 60.7 µM (active); in assay [4], 60 µM (active); in assay [5], 79.5 µM (active); in the assay with MYC, MYC (gene 4609), 71.1 µM (active); in assay [7], 12.8 µM (active). Further, the AC50 was 50 µM (active) in assay [9]; 50 µM (active) in assay [11]; 73 µM (active) in [14]; 26.7 µM (active) in [15]; 60.7 µM (active) in assay [17]; 93.4 µM (active) in [18]. In addition, in assay [19], the concentration at half-maximal activity (AC50) is 69.5 µM (active).
